Measurements published in PubChem BioAssay.
The source made the active and inactive calls. Unless noted, the rule behind the calls is not given here.

What was measured:
[1] = compounds binding Alexa647 anti-His antibody – biochemical, small-molecule microarray, 635 nm fluorescence, artefact control for SMM control protein annotation, primary screen (AID 1128); conditions: higher = more signal;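 note: score merges feature fluorescence with signal-to-noise for each printed compound spot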
[2] = system: Human papillomavirus type 1a E7 protein (residues 1-88); experiment: HPV1a E7 small-molecule binders, primary screen, biochemical, small-molecule microarray, residues 1-88, 635 nm (AID 1129); conditions: small-molecule microarray binding, fluorescence 635 nm; higher = more signal
[3] = molecular target: Focal adhesion kinase 1 (Homo sapiens) (UniProt Q05397); experiment: PTK2 protein binding on printed compound slides – biochemical, small-molecule microarray, 635/667 nm fluorescence, BSA, DTT, primary screen (AID 1130); conditions: 635 nm fluorescence, higher = more signal;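 note: composite of spot emission at 667 nm and signal to noise over triplicate slides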
Focal adhesion kinase 1 (Homo sapiens), sequence (Q05397 whole entry, looked up): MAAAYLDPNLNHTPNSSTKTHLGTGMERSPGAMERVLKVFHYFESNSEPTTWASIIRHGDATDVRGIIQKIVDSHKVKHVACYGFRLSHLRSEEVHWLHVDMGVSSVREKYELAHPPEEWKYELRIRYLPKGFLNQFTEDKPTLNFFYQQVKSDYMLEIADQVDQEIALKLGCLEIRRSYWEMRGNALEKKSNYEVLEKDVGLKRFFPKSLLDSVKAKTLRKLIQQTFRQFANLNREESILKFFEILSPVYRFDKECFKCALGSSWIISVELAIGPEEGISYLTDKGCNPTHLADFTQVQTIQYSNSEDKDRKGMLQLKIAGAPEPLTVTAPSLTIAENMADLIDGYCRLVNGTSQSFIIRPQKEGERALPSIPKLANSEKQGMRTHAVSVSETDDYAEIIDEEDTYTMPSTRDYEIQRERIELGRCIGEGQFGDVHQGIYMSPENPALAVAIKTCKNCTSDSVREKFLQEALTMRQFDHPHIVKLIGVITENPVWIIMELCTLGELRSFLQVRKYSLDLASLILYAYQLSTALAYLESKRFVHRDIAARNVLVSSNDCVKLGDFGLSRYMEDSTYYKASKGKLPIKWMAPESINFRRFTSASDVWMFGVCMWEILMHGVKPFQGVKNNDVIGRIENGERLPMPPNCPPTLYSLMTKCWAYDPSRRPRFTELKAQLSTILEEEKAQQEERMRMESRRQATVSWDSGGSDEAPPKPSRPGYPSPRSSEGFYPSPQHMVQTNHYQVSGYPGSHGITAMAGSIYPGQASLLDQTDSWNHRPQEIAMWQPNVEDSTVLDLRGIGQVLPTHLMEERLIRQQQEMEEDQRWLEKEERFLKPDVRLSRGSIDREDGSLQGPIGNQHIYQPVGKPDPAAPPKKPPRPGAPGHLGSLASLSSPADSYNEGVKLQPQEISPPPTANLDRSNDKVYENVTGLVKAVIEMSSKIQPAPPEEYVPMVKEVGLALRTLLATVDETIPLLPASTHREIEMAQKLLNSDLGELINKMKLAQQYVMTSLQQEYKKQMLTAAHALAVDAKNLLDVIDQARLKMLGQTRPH

[4] = system: Fibrinogen (Alexa647-labelled); experiment: Alexa647-fibrinogen binding to printed small molecules – biochemical, small-molecule microarray, 635/667 nm fluorescence, artefact control for SMM control-protein annotation, profiling panel (AID 1131); conditions: fibrinogen-A647 binding fluorescence, higher = more signal;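 note: z-score merges 667 nm fluorescence with per-spot signal-to-noise over triplicate slides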
[5] = molecular target: Follistatin (Homo sapiens) (UniProt P19883); experiment: FST protein binding to printed compounds – biochemical, small-molecule microarray, 635/667 nm fluorescence, primary screen (AID 1132); conditions: 635 nm fluorescence, higher = more signal
Follistatin (Homo sapiens), sequence (P19883 whole entry, looked up): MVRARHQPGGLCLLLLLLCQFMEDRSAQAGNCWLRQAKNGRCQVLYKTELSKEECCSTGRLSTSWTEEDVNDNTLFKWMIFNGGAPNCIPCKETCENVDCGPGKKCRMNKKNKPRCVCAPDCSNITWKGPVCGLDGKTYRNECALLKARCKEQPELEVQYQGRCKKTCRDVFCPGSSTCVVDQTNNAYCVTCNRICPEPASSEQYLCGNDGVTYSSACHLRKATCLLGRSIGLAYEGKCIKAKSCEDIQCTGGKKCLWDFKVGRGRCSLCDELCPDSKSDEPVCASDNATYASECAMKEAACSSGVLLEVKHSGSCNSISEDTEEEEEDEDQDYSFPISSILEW

[6] = molecular target: Fibroblast growth factor 2 (Homo sapiens) (UniProt P09038); experiment: basic fibroblast growth factor binding to printed compounds – biochemical, small-molecule microarray, 635/667 nm fluorescence, primary screen (AID 1133); conditions: FGF2, fluorescence 635/667, higher = more signal
Fibroblast growth factor 2 (Homo sapiens), sequence (P09038 whole entry, looked up): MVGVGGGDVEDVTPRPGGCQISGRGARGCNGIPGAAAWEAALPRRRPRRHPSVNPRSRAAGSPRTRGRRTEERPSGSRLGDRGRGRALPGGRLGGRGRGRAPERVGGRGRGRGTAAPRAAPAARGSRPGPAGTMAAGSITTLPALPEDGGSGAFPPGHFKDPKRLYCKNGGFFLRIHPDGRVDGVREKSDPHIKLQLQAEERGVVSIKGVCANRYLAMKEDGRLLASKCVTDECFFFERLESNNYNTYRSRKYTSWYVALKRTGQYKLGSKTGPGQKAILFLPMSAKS

[7] = JC-1 mitochondrial potential readout, lung cancer cells – cell-based, A549, JC-1 fluorescence, basal, 24 h, 100 nL, profiling panel (AID 1138); conditions: higher = more signal;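 note: A549 lung adenocarcinoma cells under basal conditions with no added stimulus; test concentration not given here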
Lefty1 = Lefty1 protein binding to printed compounds – biochemical, small-molecule microarray, 635/667 nm fluorescence, primary screen (AID 1139); conditions: fluorescence 635/667, higher = more signal
[8] = system: wheat germ agglutinin (Triticum aestivum), Alexa647-labelled; experiment: Alexa647-WGA lectin binding to printed small molecules – biochemical, small-molecule microarray, 635/667 nm fluorescence, artefact control for SMM control-protein annotation, profiling panel (AID 1140); conditions: WGA-A647 binding, 635 nm fluorescence, higher = more signal;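 note: score merges 667 nm feature emission with signal to noise over triplicate slides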
[9] = molecular target: Luciferin 4-monooxygenase (Photinus pyralis) (UniProt P08659); experiment: inhibition of purified Photinus pyralis luciferase – biochemical, luminescence, purified enzyme, 2006 set, primary screen (AID 1141); conditions: purified firefly luciferase, SteadyGlo luminescence, 30 min; higher = more signal, called active from +8 up or from −8 down;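 note: cell-free assay with purified firefly luciferase at 100 ng per well in PBS; test concentration not given here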
Luciferin 4-monooxygenase (Photinus pyralis), sequence (P08659 whole entry, looked up): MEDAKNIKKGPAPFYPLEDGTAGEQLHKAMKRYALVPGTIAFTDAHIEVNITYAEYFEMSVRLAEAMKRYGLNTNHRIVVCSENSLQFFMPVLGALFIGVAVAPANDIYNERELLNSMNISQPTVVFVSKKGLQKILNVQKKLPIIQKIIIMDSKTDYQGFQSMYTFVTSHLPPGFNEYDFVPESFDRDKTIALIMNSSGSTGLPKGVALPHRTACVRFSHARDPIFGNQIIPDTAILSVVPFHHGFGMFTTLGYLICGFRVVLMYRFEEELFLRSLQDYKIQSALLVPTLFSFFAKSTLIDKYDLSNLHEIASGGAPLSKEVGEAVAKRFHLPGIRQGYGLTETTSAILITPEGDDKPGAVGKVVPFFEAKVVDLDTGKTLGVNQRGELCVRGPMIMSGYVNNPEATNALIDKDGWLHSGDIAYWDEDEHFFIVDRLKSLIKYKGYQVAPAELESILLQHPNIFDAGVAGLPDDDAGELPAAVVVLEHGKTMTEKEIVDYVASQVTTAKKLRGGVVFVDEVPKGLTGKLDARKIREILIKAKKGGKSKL

[10] = system: Wnt5a (protein binding on small-molecule microarray); experiment: small molecules binding Wnt5a protein – biophysical, small-molecule microarray, 635/667 nm fluorescence, primary screen (AID 1142); conditions: 635 nm fluorescence, higher = more signal;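 note: fluorescence read at 667 nm with signal to noise per printed feature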
[11] = ATP-based viability of Huh7 replicon cells – cell-based, CellTiter-Glo luminescence, basal, 48 h, cytotoxicity control for HCV replication inhibitor project, primary screen (AID 1143); conditions: higher = more signal, called active from +8 up or from −8 down;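 note: Huh7 hepatoma cells carrying a hepatitis C replication reporter with no stimulus; test concentration not given here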
[12] = Pseudomonas biofilm growth suppression – PAO1 strain, BacTiter-Glo luminescence, LB-PBS, primary screen (AID 1144); conditions: P. aeruginosa PAO1 biofilm, 12 h, higher = more signal
[13] = basal CRE-LacZ reporter activity in PC12 – cell-based, unstimulated, primary screen (AID 1145); conditions: no forskolin, luminescence, 4.5 h, higher = more signal, called active from +8 up or from −8 down
[14] = forskolin-driven CRE-LacZ activity in PC12 – cell-based, CRE-LacZ reporter, forskolin-stimulated, primary screen (AID 1146); conditions: luminescence, 4.5 h, higher = more signal, called active from +8 up or from −8 down;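 note: PC12 cells with 6xCRE LacZ reporter stimulated by forskolin 10 µM; beta-galactosidase reporter signal reflecting CREB driven transcription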
[15] = molecular target: Streptavidin (Streptomyces avidinii) (UniProt P22629); experiment: compounds binding control protein streptavidin – biophysical, small-molecule microarray, 635/667 nm fluorescence, artefact control for SMM compound annotation, primary screen (AID 1147); conditions: higher = more signal;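 note: signal reflects streptavidin binding to arrayed compounds as a control protein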
Streptavidin (Streptomyces avidinii), sequence (P22629 whole entry, looked up): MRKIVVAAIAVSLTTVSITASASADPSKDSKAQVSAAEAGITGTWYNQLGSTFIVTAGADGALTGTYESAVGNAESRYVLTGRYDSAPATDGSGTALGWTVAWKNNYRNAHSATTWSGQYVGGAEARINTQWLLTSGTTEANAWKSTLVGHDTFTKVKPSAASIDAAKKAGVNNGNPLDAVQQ

[16] = probe aInhba binding on compound microarray – biochemical, small-molecule microarray, 635/667 nm fluorescence, primary screen (AID 1148); conditions: higher = more signal;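 note: score merges 667nm spot fluorescence with signal-to-noise for antibody binding to printed compounds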
Torsin-1A (Homo sapiens) [17] = molecular target: Torsin-1A (Homo sapiens) (UniProt O14656); experiment: TOR1A wild-type binding on microarray – cell lysate, small-molecule microarray, lysate, 635/667 nm, primary screen (AID 1149); conditions: COS7 hTOR1A-WT lysate, 635 nm fluorescence, higher = more signal
Torsin-1A (Homo sapiens), sequence (O14656 whole entry, looked up): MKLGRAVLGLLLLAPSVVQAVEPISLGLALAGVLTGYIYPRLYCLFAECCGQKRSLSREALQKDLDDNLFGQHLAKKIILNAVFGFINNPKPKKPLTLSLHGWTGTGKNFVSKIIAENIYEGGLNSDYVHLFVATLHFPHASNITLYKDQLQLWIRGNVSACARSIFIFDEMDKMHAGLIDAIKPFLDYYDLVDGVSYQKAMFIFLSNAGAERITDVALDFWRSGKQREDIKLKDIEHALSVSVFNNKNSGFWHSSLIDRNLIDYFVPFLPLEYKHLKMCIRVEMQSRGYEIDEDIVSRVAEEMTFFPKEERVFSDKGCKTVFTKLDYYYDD

Torsin-1A (Homo sapiens) [18] = molecular target: Torsin-1A (Homo sapiens) (UniProt O14656); experiment: torsin A mutant lysate binding on microarrays – cell lysate, small-molecule microarray, COS7 lysate, 635/667 nm fluorescence, primary screen (AID 1150); conditions: COS7 hTOR1A mutant lysate, 635 nm fluorescence, higher = more signal;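 note: score pools 667 nm emission and signal to noise measuring lysate protein binding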
[19] = system: Sonic hedgehog protein (Shh); experiment: Sonic hedgehog microarray binding compounds – biochemical, small-molecule microarray, 635/667 nm fluorescence, primary screen (AID 1151); conditions: 635 nm fluorescence, higher = more signal;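 note: Shh protein binding to compounds spotted on small-molecule microarray slides; score combines spot fluorescence intensity with signal-to-noise across triplicate slides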

Row | SMILES | composite z-score [1] | composite z-score [2] | composite z-score [3] | composite z-score [4] | composite z-score [5] | composite z-score [6] | z-score [7] | composite z-score (Lefty1) | composite z-score [8] | z-score [9] | composite z-score [10] | z-score [11] | z-score [12] | z-score [13] | z-score [14] | composite z-score [15] | composite z-score [16] | composite z-score (Torsin-1A (Homo sapiens) [17]) | composite z-score (Torsin-1A (Homo sapiens) [18]) | composite z-score [19]
1 | C=CCNC(=O)[C@@H]1[C@H]2C(=O)O[C@H](c3ccccc3)[C@H](c3ccccc3)N2[C@H](c2ccccc2OCCO)[C@@]12C(=O)N(C(=O)OCCOC)c1ccc(C#CC3=CCCCC3)cc12 | 1.66 | 1.19 | 0.636 | 0.682 | 1.01 | 1.43 | -0.663 | 0.949 | 0.762 | -1.53 (inactive) | 0.18 | -4.3 (inactive) | -0.348 (inactive) | 0.0614 (inactive) | -1.49 (inactive) | 0.497 | -0.146 | 0.458 | 0.669 | 0.634
2 | CCOC(=O)C[C@H]1[C@H](OC(=O)c2ccc(-c3ccccc3)cc2)[C@@H](NC(=O)C2CCCCC2)c2cc(OCCCO)ccc2N1C(=O)c1ccccc1 | 0.0672 | 0.755 | 0.559 | 0.845 | 0.461 | 0.406 | 0.0651 | 0.544 | 0.207 | 0.0421 (inactive) | 0.0722 | -0.0788 (inactive) | -0.376 (inactive) | -0.0247 (inactive) | 0.178 (inactive) | 0.947 | -0.133 | -0.0488 | 0.221 | 0.957
3 | C=C(CCCC)C(=O)CC[C@@H](OC(=O)c1ccccc1-c1ccccc1C(=O)O)c1cccc(OCCO)c1 | -0.0724 | 0.53 | 0.113 | 0.834 | 1.43 | 1.56 | 0.317 | 1.68 | -0.0168 | -2.33 (inactive) | 0.137 | -0.854 (inactive) | 0.194 (inactive) | 3.31 (inactive) | 8.69 (active) | -0.6 | -0.231 | 0.604 | 0.561 | 1.68
4 | CCOC(=O)C1=C[C@@H](c2ccccc2)N(S(=O)(=O)c2ccc(C)cc2)[C@H]1c1cccc(Cl)c1 | 2.44 | 1.17 | 0.283 | 0.612 | 0.938 | 0.111 | 3.78 | 0.465 | 1.31 | 1.18 (inactive) | 0.55 | -3.89 (inactive) | 1.51 (inactive) | 0.182 (inactive) | -0.451 (inactive) | 1.34 | 0.351 | 0.631 | 0.569 | 0.319
5 | CC1CC/C=C\[C@H]2OC34C=CCN(C(C)C)C(=O)[C@H]3N(CCCCCO)C(=O)[C@@H]4C2C(=O)O1 (stereo not given in full) | -1.07 | -1.71 | -0.6 | -1.29 | -0.985 | -1.17 | 1.68 | -1.42 | -0.892 | -1.39 (inactive) | -0.432 | -0.262 (inactive) | 1.39 (inactive) | 1.67 (inactive) | -0.478 (inactive) | -1.16 | -0.157 | -1.14 | -0.751 | -0.375
6 | C=CCOC(=O)[C@H]1[C@@H]2C(=O)O[C@@H](c3ccccc3)[C@@H](c3ccccc3)N2[C@@H](c2ccc(OCCOC(=O)[C@H]3C[C@H]4C(=O)N[C@@H](Cc5ccccc5)C(=O)N4[C@H]3c3cccc(OCCO)c3)cc2)[C@]12C(=O)Nc1ccc(I)cc12 | 2.34 | 1.16 | 0.41 | 0.948 | 1.2 | 1.71 | -1.41 | 1.35 | 0.324 | -0.65 (inactive) | 0.971 | -0.441 (inactive) | -0.283 (inactive) | 0.688 (inactive) | 0.144 (inactive) | 0.309 | -0.0112 | 0.703 | 0.815 | 2.16
7 | COC(=O)[C@@]1(Cc2ccccc2)[C@H]2c3cc(C(=O)N4CCCC4)n(Cc4cc(F)cc5c4OCOC5)c3C[C@H]2CN1C(=O)c1ccccc1 | 0.69 | 1.24 | 0.366 | 0.963 | -0.0178 | -0.575 | 0.487 | -0.359 | 0.711 | 0.827 (inactive) | 0.503 | 0.147 (inactive) | -0.511 (inactive) | -0.185 (inactive) | 0.444 (inactive) | 0.503 | 0.0982 | -0.0566 | 1.26 | -0.457
8 | C=C(/C=C/CNS(=O)(=O)c1ccc(C)cc1)[C@H](O)[C@H]1CCCN1S(=O)(=O)c1ccccc1[N+](=O)[O-] | -0.394 | 0.237 | 0.0627 | 0.53 | 0.933 | 0.891 | 0.381 | 0.887 | 0.299 | -0.83 (inactive) | 0.118 | -1.58 (inactive) | 1.01 (inactive) | 6.84 (inactive) | -1.17 (inactive) | 0.337 | -0.0791 | 0.361 | 0.388 | 0.758
9 | COCC(=C=CC[C@H](O)c1ccc(OCCO)cc1)C[C@H](O)COCc1ccccc1 | 1.35 | 0.887 | 0.453 | 0.31 | 1.21 | 0.372 | 0.743 | 0.722 | 0.624 | -0.627 (inactive) | 0.122 | -1.66 (inactive) | -0.54 (inactive) | 0.611 (inactive) | -0.724 (inactive) | 0.249 | -0.0736 | 0.908 | 0.719 | 1.55
10 | CC=CC(O)C1C=CC2C(=O)N(C)C(=O)C2N1N1CCCCC1 (stereo not given) | 0.523 | 1.19 | 0.518 | 0.714 | 1.08 | -0.0299 | -0.138 | 0.446 | 0.864 | -0.451 (inactive) | 0.251 | 0.173 (inactive) | -0.0466 (inactive) | 1.79 (inactive) | 0.319 (inactive) | 0.988 | -0.15 | 0.74 | 0.71 | 0.441
